# Active and inactive are the calls of the source.
# What was measured:
# [1] = test system: PRMT1 (protein arginine N-methyltransferase 1); experiment: PRMT1 binders on small-molecule microarrays, primary screen, biochemical, small-molecule microarray, 635 nm fluorescence (AID 1088); details: small-molecule microarray binding, higher = more signal;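 further: binding of Prmt1 protein to compounds spotted on small-molecule microarray slides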
# [2] = yeast growth modulation, basal conditions, primary screen, YJM789 clinical isolate, OD600, 24 h (AID 1089);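 further: growth of clinical yeast isolate S. cerevisiae YJM 789 seeded 1000 cells per well; test concentration not given here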; details: S. cerevisiae YJM789 growth, higher = more signal, called active from +8 up or from −8 down
# [3] = fission yeast growth modulation, primary screen, strain 972, OD600, 24 h, no modulator (AID 1090);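 further: basal condition with compound alone and no growth modifier present; test concentration not given here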; details: S. pombe 972 growth, higher = more signal, called active from +8 up or from −8 down
# [4] = S. cerevisiae growth modulation with rapamycin, primary screen, strain BY4716, OD600, 96 h (AID 1091); details: higher = more signal, called active from +8 up or from −8 down; further: test concentration not given here
# [5] = biological target: Torsin-1A-interacting protein 2 (Homo sapiens) (UniProt Q8NFQ8); experiment: LULL1 binders on small-molecule microarray, primary screen, cell lysate, human LULL1 lysate, 635/667 nm fluorescence (AID 1092); details: hLULL1 lysate binding, 635 nm fluorescence, higher = more signal;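 further: probe is lysate of COS7 cells overexpressing human LULL1; score merges per-feature 667 nm fluorescence with signal-to-noise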
# Torsin-1A-interacting protein 2 (Homo sapiens), sequence (Q8NFQ8 whole entry, looked up): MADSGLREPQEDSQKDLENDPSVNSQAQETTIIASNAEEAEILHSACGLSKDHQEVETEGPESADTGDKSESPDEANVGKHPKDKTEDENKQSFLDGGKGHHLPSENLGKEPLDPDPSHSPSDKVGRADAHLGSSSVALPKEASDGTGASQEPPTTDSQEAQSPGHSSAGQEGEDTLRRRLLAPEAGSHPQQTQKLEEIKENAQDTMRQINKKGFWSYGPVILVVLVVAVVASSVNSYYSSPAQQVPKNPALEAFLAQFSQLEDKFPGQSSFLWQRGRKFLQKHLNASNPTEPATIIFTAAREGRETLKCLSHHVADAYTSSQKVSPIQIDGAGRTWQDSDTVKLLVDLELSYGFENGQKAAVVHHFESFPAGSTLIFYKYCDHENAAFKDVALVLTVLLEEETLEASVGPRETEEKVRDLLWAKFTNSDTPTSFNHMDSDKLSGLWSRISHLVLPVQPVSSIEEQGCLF
# [6] = E. coli growth modulation, two-sided OD650, primary screen, E. coli filamentation project, strain DRC41, 24 h (AID 1093); details: OD650, 24 h, higher = more signal, called active from +8 up or from −8 down;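 further: MC1000 strain lacking acrAB efflux and sulA so SOS filamentation is blocked; test concentration not given here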
# [7] = small-molecule microarray binders of probe aLefty2, primary screen, biochemical, biotinylated probe, 635/667 nm fluorescence (AID 1094); details: higher = more signal;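 further: score merges spot fluorescence near 667 nm with spot signal-to-noise ratio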
# [8] = test system: Noggin (protein binding on small-molecule microarray); experiment: Noggin binders on small-molecule microarray, primary screen, biochemical, 635/667 nm fluorescence (AID 1095); details: 635 nm fluorescence, higher = more signal;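 further: score merges 667 nm feature fluorescence with signal to noise over triplicate slides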
# [9] = biological target: Neurogenic locus notch homolog protein 3 (Homo sapiens) (UniProt Q9UM47); experiment: NOTCH3 binders on small-molecule microarray, primary screen, biochemical, 635/667 nm fluorescence (AID 1096); details: NOTCH3 binding, 635 nm fluorescence, higher = more signal
# Neurogenic locus notch homolog protein 3 (Homo sapiens), sequence (Q9UM47 whole entry, looked up): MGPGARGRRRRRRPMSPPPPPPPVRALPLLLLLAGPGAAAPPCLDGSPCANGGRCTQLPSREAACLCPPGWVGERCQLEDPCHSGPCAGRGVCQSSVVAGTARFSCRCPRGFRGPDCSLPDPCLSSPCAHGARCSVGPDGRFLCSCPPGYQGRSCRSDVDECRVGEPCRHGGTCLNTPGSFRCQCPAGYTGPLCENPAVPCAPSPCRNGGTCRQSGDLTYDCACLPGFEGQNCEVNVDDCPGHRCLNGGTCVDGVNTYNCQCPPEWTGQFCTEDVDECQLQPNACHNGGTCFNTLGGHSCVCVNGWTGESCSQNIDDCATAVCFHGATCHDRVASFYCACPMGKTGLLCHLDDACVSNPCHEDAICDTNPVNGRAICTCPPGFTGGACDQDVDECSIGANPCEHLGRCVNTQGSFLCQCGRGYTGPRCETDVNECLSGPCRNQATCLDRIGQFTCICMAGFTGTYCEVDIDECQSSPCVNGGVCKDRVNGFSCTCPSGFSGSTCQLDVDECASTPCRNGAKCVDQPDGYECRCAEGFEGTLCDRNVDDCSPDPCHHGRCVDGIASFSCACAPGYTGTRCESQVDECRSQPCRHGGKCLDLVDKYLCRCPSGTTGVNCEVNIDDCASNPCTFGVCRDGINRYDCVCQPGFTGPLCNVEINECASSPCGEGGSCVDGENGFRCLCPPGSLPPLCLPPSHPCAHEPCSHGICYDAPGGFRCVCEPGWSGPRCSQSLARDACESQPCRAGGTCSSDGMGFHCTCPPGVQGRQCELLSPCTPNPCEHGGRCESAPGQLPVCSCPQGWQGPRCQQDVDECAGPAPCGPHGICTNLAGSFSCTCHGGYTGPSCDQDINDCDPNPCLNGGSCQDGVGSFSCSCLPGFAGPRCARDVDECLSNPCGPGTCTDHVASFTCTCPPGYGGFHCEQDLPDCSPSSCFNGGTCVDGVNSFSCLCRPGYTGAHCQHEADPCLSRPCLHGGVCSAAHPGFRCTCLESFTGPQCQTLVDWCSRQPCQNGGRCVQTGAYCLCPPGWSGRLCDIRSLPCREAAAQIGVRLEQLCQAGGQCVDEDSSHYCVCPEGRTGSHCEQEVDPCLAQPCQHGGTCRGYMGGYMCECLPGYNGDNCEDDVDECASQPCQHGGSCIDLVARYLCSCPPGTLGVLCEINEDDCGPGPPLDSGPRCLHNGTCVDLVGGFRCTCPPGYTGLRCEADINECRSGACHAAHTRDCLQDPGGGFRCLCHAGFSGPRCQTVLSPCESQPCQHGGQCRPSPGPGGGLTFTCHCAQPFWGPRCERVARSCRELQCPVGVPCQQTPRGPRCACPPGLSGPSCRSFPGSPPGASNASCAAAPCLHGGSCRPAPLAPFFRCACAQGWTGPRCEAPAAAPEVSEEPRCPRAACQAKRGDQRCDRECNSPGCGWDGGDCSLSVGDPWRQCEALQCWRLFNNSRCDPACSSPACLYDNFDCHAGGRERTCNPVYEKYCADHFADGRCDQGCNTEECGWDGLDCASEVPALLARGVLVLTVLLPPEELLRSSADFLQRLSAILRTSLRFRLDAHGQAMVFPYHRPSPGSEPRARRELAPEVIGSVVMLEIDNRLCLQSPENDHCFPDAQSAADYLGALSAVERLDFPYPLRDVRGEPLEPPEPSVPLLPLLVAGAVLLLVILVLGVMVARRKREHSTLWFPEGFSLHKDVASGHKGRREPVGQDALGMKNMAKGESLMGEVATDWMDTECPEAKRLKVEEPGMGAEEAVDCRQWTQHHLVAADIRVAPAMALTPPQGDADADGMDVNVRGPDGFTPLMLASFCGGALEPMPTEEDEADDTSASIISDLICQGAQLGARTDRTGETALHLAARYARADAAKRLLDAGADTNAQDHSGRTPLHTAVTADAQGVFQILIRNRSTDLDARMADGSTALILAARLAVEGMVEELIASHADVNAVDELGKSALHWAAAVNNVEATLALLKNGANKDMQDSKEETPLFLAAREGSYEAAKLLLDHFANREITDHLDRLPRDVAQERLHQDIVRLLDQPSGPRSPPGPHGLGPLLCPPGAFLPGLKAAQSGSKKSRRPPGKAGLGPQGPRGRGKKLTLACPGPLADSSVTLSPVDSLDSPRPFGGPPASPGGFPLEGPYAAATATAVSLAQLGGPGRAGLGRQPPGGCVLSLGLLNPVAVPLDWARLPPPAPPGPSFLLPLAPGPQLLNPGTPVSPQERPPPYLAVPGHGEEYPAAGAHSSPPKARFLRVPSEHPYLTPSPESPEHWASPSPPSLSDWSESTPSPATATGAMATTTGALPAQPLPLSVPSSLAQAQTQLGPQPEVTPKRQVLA
# [10] = small-molecule microarray binders of probe aEGFR, primary screen, biochemical, biotinylated probe, 635/667 nm fluorescence (AID 1097); details: higher = more signal;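 further: probe is a biotinylated anti-EGFR antibody binding compounds printed on slides; score combines fluorescence near 667 nm and signal to noise of each spot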
# [11] = test system: Plasmodium falciparum Sir2 (PF13_0152, Sir2A); experiment: pfSir2 binders on small-molecule microarrays, primary screen, biochemical, small-molecule microarray, 635 nm fluorescence (AID 1098); details: small-molecule microarray binding, fluorescence 635 nm; higher = more signal;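 further: score merges spot fluorescence intensity with its signal-to-noise ratio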
# [12] = small-molecule microarray binders of probe aDKK1, primary screen, biochemical, biotinylated probe, 635/667 nm fluorescence (AID 1099); details: higher = more signal;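 further: score merges 667nm spot fluorescence with signal to noise across triplicate slides; reference of the scale not given here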
# [13] = small-molecule microarray binders of probe aCHRDL2, primary screen, biochemical, biotinylated probe, 635/667 nm fluorescence (AID 1100); details: higher = more signal
# [14] = splicing luciferase reporter signal modulators, primary screen, spliceosome inhibition project, cell-based, HEK293, splice +/- reporter (AID 1101); details: luminescence, 24 h, higher = more signal, called active from +8 up or from −8 down;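 further: HEK293 cells carrying a splicing-competent luciferase reporter gene; test concentration not given here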
# [15] = biological target: Fibroblast growth factor 10 (Homo sapiens) (UniProt O15520); experiment: FGF10 binders on small-molecule microarrays, primary screen, biochemical, small-molecule microarray, 635 nm fluorescence (AID 1102); details: FGF10 binding, fluorescence 635 nm, higher = more signal
# Fibroblast growth factor 10 (Homo sapiens), sequence (O15520 whole entry, looked up): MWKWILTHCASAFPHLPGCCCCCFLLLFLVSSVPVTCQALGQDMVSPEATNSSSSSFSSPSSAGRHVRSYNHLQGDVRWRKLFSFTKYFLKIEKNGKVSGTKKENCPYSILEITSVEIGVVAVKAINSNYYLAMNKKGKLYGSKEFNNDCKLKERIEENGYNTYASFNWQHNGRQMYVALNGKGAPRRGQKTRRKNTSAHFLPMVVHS
# [16] = test system: glycogen synthase kinase-3 (GSK3A per assay name; protocol says GSK3B); experiment: GSK3 binders on small-molecule microarrays, primary screen, biochemical, small-molecule microarray, 635 nm fluorescence, GSK3A (AID 1103); details: small-molecule microarray binding, fluorescence 635 nm; higher = more signal; further: the record names both GSK3A and GSK3B
# [17] = biological target: Epidermal growth factor receptor (Homo sapiens) (UniProt P00533); experiment: EGFR binders on small-molecule microarrays, primary screen, biochemical, small-molecule microarray, 635 nm fluorescence (AID 1104); details: EGFR binding, higher = more signal;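 further: score merges 667 nm emission intensity with spot signal to noise over triplicate slides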
# Epidermal growth factor receptor (Homo sapiens), sequence (P00533 whole entry, looked up): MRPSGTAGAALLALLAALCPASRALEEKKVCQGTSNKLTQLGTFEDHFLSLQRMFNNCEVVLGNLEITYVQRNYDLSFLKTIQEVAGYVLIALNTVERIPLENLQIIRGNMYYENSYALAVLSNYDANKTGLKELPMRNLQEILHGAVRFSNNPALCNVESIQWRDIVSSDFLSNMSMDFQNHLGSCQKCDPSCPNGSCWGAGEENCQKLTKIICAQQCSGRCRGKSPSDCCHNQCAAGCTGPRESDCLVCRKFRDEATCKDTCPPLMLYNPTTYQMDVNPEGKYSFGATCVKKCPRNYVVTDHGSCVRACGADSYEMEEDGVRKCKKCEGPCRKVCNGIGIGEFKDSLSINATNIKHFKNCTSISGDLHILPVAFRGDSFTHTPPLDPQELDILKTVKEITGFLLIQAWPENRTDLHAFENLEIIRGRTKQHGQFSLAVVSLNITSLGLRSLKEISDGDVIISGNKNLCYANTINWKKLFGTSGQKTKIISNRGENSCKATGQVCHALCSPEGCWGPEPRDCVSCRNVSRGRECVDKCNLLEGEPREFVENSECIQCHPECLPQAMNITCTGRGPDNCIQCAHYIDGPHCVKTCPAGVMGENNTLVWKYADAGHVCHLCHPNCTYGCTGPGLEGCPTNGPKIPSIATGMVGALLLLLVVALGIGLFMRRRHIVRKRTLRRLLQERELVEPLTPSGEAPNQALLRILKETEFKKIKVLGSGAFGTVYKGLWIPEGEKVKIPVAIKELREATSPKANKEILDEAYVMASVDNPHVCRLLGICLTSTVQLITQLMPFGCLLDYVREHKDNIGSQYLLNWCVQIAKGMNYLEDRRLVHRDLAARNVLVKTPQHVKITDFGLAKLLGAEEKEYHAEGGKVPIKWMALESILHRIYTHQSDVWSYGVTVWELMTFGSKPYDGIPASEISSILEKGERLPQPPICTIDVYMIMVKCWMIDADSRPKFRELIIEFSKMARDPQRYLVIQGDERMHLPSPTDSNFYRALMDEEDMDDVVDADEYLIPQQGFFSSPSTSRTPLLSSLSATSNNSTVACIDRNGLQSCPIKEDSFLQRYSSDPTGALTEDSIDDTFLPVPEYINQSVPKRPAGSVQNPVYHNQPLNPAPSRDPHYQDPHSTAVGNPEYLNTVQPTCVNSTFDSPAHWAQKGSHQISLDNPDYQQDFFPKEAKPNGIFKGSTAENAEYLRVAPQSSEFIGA
# [18] = biological target: Follistatin-related protein 3 (Homo sapiens) (UniProt O95633); experiment: FSTL3 binders on small-molecule microarrays, primary screen, biochemical, small-molecule microarray, 635 nm fluorescence (AID 1105); details: FSTL3 binding, higher = more signal;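 further: score merges emission near 667 nm and signal to noise per printed spot across three slides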
# Follistatin-related protein 3 (Homo sapiens), sequence (O95633 whole entry, looked up): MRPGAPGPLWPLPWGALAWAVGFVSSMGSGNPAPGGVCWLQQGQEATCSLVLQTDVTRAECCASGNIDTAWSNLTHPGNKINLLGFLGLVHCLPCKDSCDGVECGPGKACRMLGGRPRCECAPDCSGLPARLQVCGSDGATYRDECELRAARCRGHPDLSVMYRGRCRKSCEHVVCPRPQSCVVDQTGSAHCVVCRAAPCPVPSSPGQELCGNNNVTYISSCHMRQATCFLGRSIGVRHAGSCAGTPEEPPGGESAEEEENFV
# [19] = biological target: Dickkopf-related protein 1 (Homo sapiens) (UniProt O94907); experiment: DKK1 binders on small-molecule microarrays, primary screen, biochemical, small-molecule microarray, 635 nm fluorescence scan (AID 1106); details: DKK1 binding, higher = more signal;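 further: score merges emission near 667 nm with signal to noise over three replicate slides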
# Dickkopf-related protein 1 (Homo sapiens), sequence (O94907 whole entry, looked up): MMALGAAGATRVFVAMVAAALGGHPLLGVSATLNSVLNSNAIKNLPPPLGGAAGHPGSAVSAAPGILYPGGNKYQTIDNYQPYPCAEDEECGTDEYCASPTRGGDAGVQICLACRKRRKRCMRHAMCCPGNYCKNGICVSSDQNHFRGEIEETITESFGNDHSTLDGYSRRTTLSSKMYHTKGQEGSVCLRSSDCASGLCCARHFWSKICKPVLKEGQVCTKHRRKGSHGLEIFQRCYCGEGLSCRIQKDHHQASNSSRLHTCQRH
# [20] = test system: Inhibin beta A chain (activin A); experiment: INHBA (activin A) binders on microarrays, primary screen, biochemical, small-molecule microarray, 635 nm fluorescence scan (AID 1107); details: small-molecule microarray binding, higher = more signal;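 further: mouse activin A protein probed at 4.33 µg/mL on printed slides; score merges bound-protein fluorescence near 667 nm with spot signal-to-noise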
SMILES,composite z-score [1],z-score [2],z-score [3],z-score [4],composite z-score [5],z-score [6],composite z-score [7],composite z-score [8],composite z-score [9],composite z-score [10],composite z-score [11],composite z-score [12],composite z-score [13],z-score [14],composite z-score [15],composite z-score [16],composite z-score [17],composite z-score [18],composite z-score [19],composite z-score [20]
O=C1C2C=CC(C(O)c3ccc([N+](=O)[O-])cc3)N(Nc3ccccc3F)C2C(=O)N1c1ccccc1 (stereo not given),0.67,0.213 (inactive),0.619 (inactive),1.05 (inactive),1.87,-0.774 (inactive),0.296,-0.316,0.98,-0.0278,1.22,0.912,0.941,1.02 (inactive),0.436,0.351,-0.0558,0.313,-0.516,0.941
O=C1O[C@H](c2ccccc2)[C@H](c2ccccc2)N2[C@H]1[C@@H](C(=O)N1CCN(c3ncccn3)CC1)[C@]1(C(=O)Nc3ccc(C#CCCO)cc31)[C@H]2c1ccc(O)cc1,0.738,0.515 (inactive),-0.443 (inactive),1.18 (inactive),2.92,-0.778 (inactive),-0.0784,0.283,0.504,-0.004,0.772,-0.238,0.422,-0.057 (inactive),1.06,-0.906,0.397,0.0936,0.359,-0.0667
COCCOC(=O)N1C(=O)[C@@]2(c3ccccc31)[C@H](c1ccc(O)cc1)N1[C@H](c3ccccc3)[C@H](c3ccccc3)OC(=O)[C@H]1[C@@H]2C(=O)N1CCCCCCC1,1.55,-0.322 (inactive),0.621 (inactive),0.929 (inactive),3.9,0.178 (inactive),1.76,1.98,1.02,1.26,1.81,2.94,1.68,-0.682 (inactive),1.39,1.37,1.76,1.69,2.31,1.96
Cc1ccc(S[C@]2(C(=O)NCC(F)(F)F)CC(=O)N(Cc3ccccc3C(F)(F)F)[C@@H]2c2ccc(CO)cc2)cc1,0.895,-0.837 (inactive),0.0848 (inactive),-0.203 (inactive),1.67,-0.254 (inactive),0.145,-0.872,-0.462,-0.0416,-0.57,0.228,0.942,0.338 (inactive),-0.83,-1.23,-0.548,-1.51,-1.07,0.247
CC1CC/C=C\[C@H]2OC34C=CCN(CCN5CCOCC5)C(=O)[C@H]3N(CCCO)C(=O)[C@@H]4C2C(=O)O1 (stereo not given in full),-0.536,0.236 (inactive),-0.218 (inactive),0.585 (inactive),-0.299,-0.546 (inactive),-0.21,-0.639,-0.271,-0.239,0.367,-0.399,-0.141,0.316 (inactive),-0.188,-0.0682,-0.555,-0.59,-0.235,1.39
[N-]=[N+]=Nc1ccccc1C[C@]1(C(=O)N2CCOCC2)N=C(c2ccc(OCCCO)cc2)O[C@H]1c1ccccc1N=[N+]=[N-],1.53,-3.46 (inactive),-10.9 (active),2.91 (inactive),3.39,1.2 (inactive),0.166,1.61,1.04,-0.0211,1.53,0.651,0.915,-0.591 (inactive),1.41,1.31,0.857,1.47,1.42,1.3
COC(=O)[C@@]1(Cc2ccc(OC)cc2)[C@H]2c3cc(C(=O)N4CCCC4)n(Cc4ccc(C(F)(F)F)nc4)c3C[C@H]2CN1C(=O)c1ccccc1,0.0861,-0.361 (inactive),-0.138 (inactive),-0.707 (inactive),1.05,-1.1 (inactive),0.248,0.113,0.269,0.131,1.27,0.0202,0.872,-4.53 (inactive),0.69,-0.478,0.282,0.11,-0.301,0.918
CC(C)(C)OC(=O)CC[C@]1(C(=O)NCC(O)CO)N=C(c2ccc(OCCCO)cc2)O[C@H]1c1ccccc1N=[N+]=[N-] (stereo not given in full),0.98,-0.652 (inactive),-0.0793 (inactive),-0.517 (inactive),3.62,0.821 (inactive),0.595,0.187,0.398,0.0506,1.18,1.24,1.31,-0.254 (inactive),1.4,-0.0629,-0.0913,0.352,0.175,-0.0171
COc1ccc(CCNC(=O)[C@@H]2c3ccccc3C(=O)N(Cc3ccccc3OC)[C@H]2c2ccc(CO)cc2)cc1,1.53,-1.23 (inactive),0.294 (inactive),-0.323 (inactive),2.62,-0.1 (inactive),-0.172,0.0564,0.852,-0.105,1.1,-0.381,0.508,0.295 (inactive),0.454,0.931,0.0744,0.172,0.0163,0.414
CCCC[C@H]1C[C@@H]1[C@@H]1N(C(C)=O)[C@H](c2cccc(OC)c2)CC12CC2,-0.383,-0.872 (inactive),-8.39 (active),-1.82 (inactive),0.755,-0.563 (inactive),0.116,-0.502,-0.27,0.0192,-0.497,0.692,0.878,-1.86 (inactive),0.0847,0.114,-0.0128,0,-0.556,0.596
